# Results published in ChEMBL document CHEMBL4513216, “Probing the Open Global Health Chemical Diversity Library for Multistage-Active Starting Points for Next-Generation Antimalarials” (ACS Infect Dis, 2020).
# Screen size: about 65,000 compounds; about 2,100 (3.2%) showed an effect of 50% or more. The median lay at about -52%. The sample as a whole holds a higher share of strong results than the screen did.
# Test system: Plasmodium falciparum
# Experiment: Screen against P. falciparum Asexual Blood Stage (ABS), at 5uM
# Assay type: functional, Dd2
# Conditions: tested at 5 uM
row,SMILES,INHIBITION [%]
1,CN(C)C(=O)c1cn2cc(-c3cccc(Cl)c3)n(CC3CC3)c(=O)c2n1,-21.6
2,O=S(=O)(Nc1ccc(Oc2ccc3c(c2)OCO3)cc1)N1CCCCC1,-59.9
3,CN(C)CCn1ccnc1C1CCN(c2cc(N)nc(N)n2)CC1,-90.3
4,Cn1ccnc1C(NCc1ccccc1)c1ccc(F)cc1 (centres undefined),-60.5
5,Cc1nc(COC[C@@]23CCC[C@@H]2CN(Cc2cnn(C)c2)C3)cs1,-28.9
6,O=C(c1ccncc1F)N1Cc2nc(COCC3CC3)oc2C1,-37.7
7,Cc1cc2n(n1)CC(CNC1CCN(CCc3ccccc3)CC1)CN2 (centres undefined),68.6
8,CCn1nc2c(cc1=O)CN(CC(=O)Nc1nncs1)CC2,-35
9,COc1ccc(CN2C[C@@H]3OCCN(CCN(C)C)[C@@H]3C2)cc1,66.9
10,COCCCNS(=O)(=O)c1ccc(N2CCCCS2(=O)=O)cc1,-76.7
11,CCN1CC(CN(C)Cc2nc(-c3cccc(C)c3)oc2C)CC1=O (centres undefined),-142
12,COc1ccc(OCCNCc2c(C)nn(C)c2N(C)C)cc1,-64.9
13,Cc1cnn(CCNCc2ccc(OCc3ccccn3)cc2)c1,-12.3
14,COCC(=O)N1C[C@@H](CN2CCCN(C)CC2)[C@@H](CO)C1,-37.6
15,Cc1occc1C(=O)N1CCO[C@H]2[C@@H](Oc3ccccn3)CC[C@@H]21,-73.5
16,COc1ccc(CN2CCCCC2c2n[nH]cc2-c2cc(C)no2)cc1 (centres undefined),35.5
17,Cc1nc(CO[C@@H]2CN(Cc3cnn(C)c3)[C@@H]3COC[C@@H]32)cs1,-12.8
18,COc1cccc(C(NCc2ccc(SC)cc2)c2nccn2C)c1 (centres undefined),65.5
19,Cc1nc(CN2CCCN(C(=O)c3cccnc3O)CC2)cs1,49.4
20,CNC(=O)COc1ccccc1CNC1CCc2ncnn2C1 (centres undefined),-40.5
21,CN(Cc1ccco1)[C@@H]1CN(Cc2ccncc2)C[C@@H]2CCCO[C@@H]21,9.86
22,CCOCCCNC(=O)c1cc(C)nc(N2CCCCC2)n1,-133
23,CNc1nc(N2CCN(CC=C(C)C)C(CCO)C2)nc2c1CCC2 (centres undefined),-7.97
24,COc1ccc(OC)c(-n2nnnc2SCC2CCCN(C)C2)c1 (centres undefined),42.8
25,CCC(=O)N1CC[C@H]2[C@H](C[C@@H](Cn3cccn3)N2c2nccs2)C1,-13.4
26,CN1C(=O)c2cccc(NC(=O)c3cccc(S(C)(=O)=O)c3)c2C1=O,-15.8
27,c1cnc(N2CCCC3(CCN(CC4CCOC4)CC3)C2)nc1 (centres undefined),56.4
28,Cc1ccc(N2CC[C@H]3O[C@@H](C(=O)N4CCCO4)CC[C@H]32)nn1,-24.1
29,COc1cccc(CCC(=O)N2CCCC(c3nncn3C)C2)c1 (centres undefined),-9.28
